Test [1] is described as follows: ATG_E_Box_CIS: Attagene CIS-FACTORIAL HepG2 Assay for human Enhancer Box (E-box) (AID 2282936). The conditions noted are these: HepG2 E-box cis-reporter transcription, actives raise or lower the signal. In a few lines: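 DMSO served as negative control and baseline for bidirectional fitting. Human hepatoma HepG2 cells, transiently transfected with cis-reporter constructs, were dosed 24 h; reporter mRNA read by RT-PCR and capillary electrophoresis.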

A short description of test [2]: ATG_M_61_CIS: Attagene CIS-FACTORIAL HepG2 Assay for M61 Transcription Factor (Internal Marker) (AID 2282937). The conditions noted are these: HepG2 Attagene CIS-FACTORIAL M61 internal marker reporter; actives raise or lower the signal. The essentials: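 HepG2 cells transiently transfected with multiplexed cis-promoter reporter units reporting endogenous transcription factor activity, measured 24 h after dosing. Reporter mRNA quantified by RT-PCR and capillary electrophoresis; bidirectional fit against DMSO baseline.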

The nature of test [3]: ATG_EGR_CIS: Attagene CIS-FACTORIAL HepG2 Assay for human Early Growth Response 1 (EGR1) (AID 2282938). The note with it: HepG2 Attagene CIS-FACTORIAL EGR reporter mRNA; actives raise or lower the signal. In a few lines:
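HepG2 cells transiently transfected with cis-element-driven multiplexed reporter units, dosed for 24 h. EGR1-element reporter mRNA quantified by RT-PCR, 6-FAM labelling, HpaI digestion and capillary electrophoresis; bidirectional fit versus DMSO.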

Test [4] in a line: ATG_M_19_CIS: Attagene CIS-FACTORIAL HepG2 Assay for M19 Transcription Factor (Internal Marker) (AID 2282939). The note with it: HepG2 Attagene CIS-FACTORIAL M19 internal marker reporter; actives raise or lower the signal. In a few lines: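 Following a 24 h exposure, RNA from transfected HepG2 cells was reverse-transcribed, PCR-amplified with reporter-specific primers, end-labelled with 6-FAM and HpaI-digested before capillary separation. Values represent gain or loss versus DMSO.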

Test [5] in a line: ATG_ERE_CIS: Attagene CIS-FACTORIAL HepG2 Assay for Estrogen Response Element (ERE) (AID 2282940). The conditions noted are these: HepG2 ERE cis-reporter, Attagene RNA transcript; actives raise or lower the signal. The essentials:
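HepG2, transient cis-reporter units, 24 h exposure. RNA isolated, oligo(dT) RT, reporter-specific PCR, FAM extension, HpaI cut, CE detection. Gain/loss-of-signal vs DMSO.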

The nature of test [6]: ATG_Ets_CIS: Attagene CIS-FACTORIAL HepG2 Assay for human Erythroblast Transformation Specific (ETS) (AID 2282941). The note with it: HepG2 ETS cis-reporter transcription, actives raise or lower the signal. The essentials: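 HepG2 cells transfected with multiple cis-regulated reporter units measuring endogenous ETS-driven transcription, 24 h after dosing. Reporter mRNA quantified by RT-PCR with capillary electrophoresis; bidirectional fit relative to DMSO.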

The target of test [7] is Hepatocyte nuclear factor 3-beta (Homo sapiens) (UniProt Q9Y261). Description: ATG_FoxA2_CIS: Attagene CIS-FACTORIAL HepG2 Assay for human Forkhead box A2 (FOXA2) (AID 2282942). The conditions noted are these: HepG2 cis-reporter transcription factor activity, 24 h; actives raise or lower the signal. The essentials:
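HepG2 transiently transfected with a multiplexed cis-promoter reporter library read endogenous FOXA2 activity. After 24 h compound exposure, reporter mRNA was quantified by RT-PCR, HpaI digestion and capillary electrophoresis. Bidirectional fit against DMSO.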

Test [8] in a line: ATG_FoxO_CIS: Attagene CIS-FACTORIAL HepG2 Assay for human Forkhead box O (FoxO) (AID 2282943). The conditions noted are these: HepG2 Attagene cis-reporter, FoxO element, mRNA; actives raise or lower the signal. The essentials: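 Endogenous transcription factor activity read from multiplexed cis-promoter reporter transcripts in transiently transfected HepG2, 24 h after dosing. Reporter RNA measured via RT-PCR plus capillary electrophoresis of FAM-labeled products; gain or loss relative to DMSO.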

Test [9] in a line: ATG_GATA_CIS: Attagene CIS-FACTORIAL HepG2 Assay for human GATA Binding Protein (AID 2282944). The conditions noted are these: HepG2 GATA cis-element reporter, Attagene multiplex mRNA; actives raise or lower the signal. The essentials: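 DMSO serves as negative control and baseline for bidirectional fitting of reporter mRNA changes. HepG2 cells bearing transiently transfected cis-promoter reporters were exposed 24 h; transcripts detected via RT-PCR and capillary electrophoresis.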

Test [10] can be described thus: ATG_GLI_CIS: Attagene CIS-FACTORIAL HepG2 Assay for human Zinc Finger Protein GLI1 (AID 2282945). The note with it: HepG2, Attagene cis-factorial reporter mRNA, GLI element; actives raise or lower the signal. In a few lines:
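Bidirectional curve fits relative to DMSO, using reporter mRNA levels from RT-PCR plus capillary electrophoresis. Cells were HepG2 transiently carrying cis-regulated reporter constructs, harvested 24 h after dosing.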

Test [11] is described as follows: ATG_GRE_CIS: Attagene CIS-FACTORIAL HepG2 Assay for human Glucocorticoid Response Elements (GRE) (AID 2282947). The note with it: HepG2 GRE cis-reporter, Attagene multiplex mRNA; actives raise or lower the signal. In a few lines:
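Assay uses human hepatoma HepG2 cells transfected with cis-promoter reporter units, exposed 24 h. mRNA from reporters detected by RT-PCR plus capillary electrophoresis; DMSO serves as negative control and baseline.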

Test [12] in a line: ATG_ISRE_CIS: Attagene CIS-FACTORIAL HepG2 Assay for human Interferon Regulatory Factor 1 (IRF1) binding to an Interferon-Stimulated Response Element (ISRE) (AID 2282948). The note with it: HepG2 ISRE cis-reporter (Attagene), mRNA transcription readout; actives raise or lower the signal. In a few lines: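 Transiently transfected HepG2 cells carrying cis-element reporter units, dosed 24 hours. Reporter mRNA quantified by RT-PCR, fluorescent primer extension, HpaI digestion and capillary electrophoresis. Bidirectional fitting relative to DMSO.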

The nature of test [13]: ATG_M_32_CIS: Attagene CIS-FACTORIAL HepG2 Assay for M32 Transcription Factor (Internal Marker) (AID 2282949).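 Note: background control marker of the multiplexed CIS panel rather than a real target.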 The conditions noted are these: HepG2 Attagene cis-factorial M32 reporter, mRNA; actives raise or lower the signal. The essentials: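 Following 24 h chemical exposure of HepG2 cells transiently expressing cis-promoter reporter constructs, reporter transcript levels were determined by RT-PCR with fluorescent labelling and capillary electrophoresis, then fitted bidirectionally against DMSO.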

Test [14] in a line: ATG_M_06_CIS: Attagene CIS-FACTORIAL HepG2 Assay for M06 Transcription Factor (Internal Marker) (AID 2282950). The conditions noted are these: HepG2 Attagene CIS-FACTORIAL M06 internal marker reporter; actives raise or lower the signal. The essentials: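 Fluorescence-labelled RT-PCR products from cis-promoter reporter units, cut with HpaI and resolved by capillary electrophoresis, give the signal. Cells are human HepG2, dosed for 24 h. Serves as background control, fitted relative to DMSO.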

Test [15] addresses Hypoxia-inducible factor 1-alpha (Homo sapiens) (UniProt Q16665). Description: ATG_HIF1a_CIS: Attagene CIS-FACTORIAL HepG2 Assay for human Hypoxia Inducible Factor 1 (HIF1A) (AID 2282951). The note with it: HepG2 Attagene cis-factorial HIF1a reporter transcription; actives raise or lower the signal. The essentials: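 HepG2 cells transiently transfected with multiple cis-regulated reporter transcription units measure endogenous transcription factor activity. After 24 h exposure, reporter mRNA is quantified by RT-PCR with 6-FAM labelling, HpaI digestion and capillary electrophoresis. Bidirectional fitting against DMSO.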

In test [16] the target is Hepatocyte nuclear factor 6 (Homo sapiens) (UniProt Q9UBC0). Description: ATG_HNF6_CIS: Attagene CIS-FACTORIAL HepG2 Assay for human Hepatocyte Nuclear Factor 6 (HNF6) (AID 2282952). The conditions noted are these: HepG2 Attagene cis-factorial HNF6 reporter transcription; actives raise or lower the signal. In a few lines: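 HepG2 cells transiently transfected with cis-element-driven multiple reporter transcription units, dosed 24 h; reporter mRNA quantified by RT-PCR, FAM primer extension, HpaI digestion and capillary electrophoresis; bidirectional fit versus DMSO baseline.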

Test [17] concerns the target Heat shock factor protein 1 (Homo sapiens) (UniProt Q00613). Description: ATG_HSE_CIS: Attagene CIS-FACTORIAL HepG2 Assay for human Heat Shock Transcription Factor 1 (HSE) (AID 2282953). The conditions noted are these: HepG2 HSE cis-reporter, Attagene RNA transcription; actives raise or lower the signal. In a few lines: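 After a 24 h incubation with test chemical, transfected HepG2 cells were harvested for RNA; reporter transcripts were measured by RT-PCR and capillary electrophoresis. Values reflect gain or loss of signal relative to DMSO.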

The nature of test [18]: ATG_MRE_CIS: Attagene CIS-FACTORIAL HepG2 Assay for human Metal Responsive Element (MRE) (AID 2282954). The conditions noted are these: HepG2 MRE cis-reporter transcription, Attagene multiplex; actives raise or lower the signal. In a few lines: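 After a 24 h chemical exposure, transiently transfected HepG2 cells yield RNA whose reporter sequences are amplified, FAM-labelled and sized by capillary electrophoresis. Curves are fitted bidirectionally relative to DMSO.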

The nature of test [19]: ATG_PBREM_CIS: Attagene CIS-FACTORIAL HepG2 Assay for human Phenobarbital-responsive Enhancer Module (PBREM) (AID 2282955). The note with it: HepG2 PBREM cis-reporter, Attagene multiplexed transcription; actives raise or lower the signal. In a few lines: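 HepG2 cells transiently transfected with multiple cis-regulated reporter units measure endogenous transcription factor activity; 24 h compound exposure. Reporter mRNA quantified by RT-PCR, fluorescent labelling, HpaI digestion and capillary electrophoresis; bidirectional fit versus DMSO.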

Test [20] has as its target Bile acid receptor (Homo sapiens) (UniProt Q96RI1). Description: ATG_IR1_CIS: Attagene CIS-FACTORIAL HepG2 Assay for human Nuclear Receptor Subfamily 1 Group H Member 4 (NR1H4), IR1 submotif (AID 2282946). The conditions noted are these: IR1 reporter transcription, actives raise or lower the signal. The essentials:
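Cells (human HepG2) carry transiently transfected cis-promoter reporter transcription units. Compounds are incubated 24 h, total RNA is reverse-transcribed and amplified, and labelled fragments are resolved by capillary electrophoresis. Curves use DMSO as baseline.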

Activity calls are given as the source filed them. Rule for the calls: active = hit-call score of the fitted dose curve at least 0.9, where 1 is the maximum; inactive = score below 0.9.

We go through four molecules from PubChem BioAssay (EPA / NIEHS).

As usually defined, the AC50 is the concentration at which the activity in the assay is half-maximal.

Sequence of Hepatocyte nuclear factor 3-beta (Homo sapiens) (Q9Y261 whole entry, looked up): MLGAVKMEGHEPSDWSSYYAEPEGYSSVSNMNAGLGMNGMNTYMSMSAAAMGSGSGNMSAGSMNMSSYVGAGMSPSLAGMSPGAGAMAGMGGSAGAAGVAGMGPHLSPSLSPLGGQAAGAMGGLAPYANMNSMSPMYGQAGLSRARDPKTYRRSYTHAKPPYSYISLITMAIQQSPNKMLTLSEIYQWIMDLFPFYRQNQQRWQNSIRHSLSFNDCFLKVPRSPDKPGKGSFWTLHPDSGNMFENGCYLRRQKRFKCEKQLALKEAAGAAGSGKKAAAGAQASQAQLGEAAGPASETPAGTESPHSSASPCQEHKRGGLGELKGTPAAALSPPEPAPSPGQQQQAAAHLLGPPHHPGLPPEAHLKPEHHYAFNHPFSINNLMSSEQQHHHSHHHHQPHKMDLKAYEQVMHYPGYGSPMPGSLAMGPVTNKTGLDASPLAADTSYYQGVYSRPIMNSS
Sequence of Hypoxia-inducible factor 1-alpha (Homo sapiens) (Q16665 whole entry, looked up): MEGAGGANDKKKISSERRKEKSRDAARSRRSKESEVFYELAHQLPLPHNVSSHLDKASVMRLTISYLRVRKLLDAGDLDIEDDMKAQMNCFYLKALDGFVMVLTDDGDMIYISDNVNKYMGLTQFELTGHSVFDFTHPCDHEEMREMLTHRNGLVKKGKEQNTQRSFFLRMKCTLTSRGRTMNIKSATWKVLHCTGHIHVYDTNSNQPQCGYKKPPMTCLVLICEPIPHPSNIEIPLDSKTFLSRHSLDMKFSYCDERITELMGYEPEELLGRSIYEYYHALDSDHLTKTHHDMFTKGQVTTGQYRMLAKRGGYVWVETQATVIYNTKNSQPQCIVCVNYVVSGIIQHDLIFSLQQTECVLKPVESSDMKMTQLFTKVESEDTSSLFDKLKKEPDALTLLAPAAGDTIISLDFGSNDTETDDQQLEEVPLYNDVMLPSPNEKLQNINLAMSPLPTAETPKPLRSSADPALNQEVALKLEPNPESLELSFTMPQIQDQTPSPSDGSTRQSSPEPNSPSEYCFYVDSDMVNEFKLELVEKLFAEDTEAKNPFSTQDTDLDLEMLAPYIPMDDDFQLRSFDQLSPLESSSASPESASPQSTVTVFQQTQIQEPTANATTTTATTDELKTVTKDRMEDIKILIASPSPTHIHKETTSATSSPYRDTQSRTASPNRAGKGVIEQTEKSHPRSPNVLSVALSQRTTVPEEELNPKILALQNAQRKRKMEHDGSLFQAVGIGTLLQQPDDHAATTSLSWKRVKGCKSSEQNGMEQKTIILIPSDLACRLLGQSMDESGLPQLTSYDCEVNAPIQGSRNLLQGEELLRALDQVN
Sequence of Heat shock factor protein 1 (Homo sapiens) (Q00613 whole entry, looked up): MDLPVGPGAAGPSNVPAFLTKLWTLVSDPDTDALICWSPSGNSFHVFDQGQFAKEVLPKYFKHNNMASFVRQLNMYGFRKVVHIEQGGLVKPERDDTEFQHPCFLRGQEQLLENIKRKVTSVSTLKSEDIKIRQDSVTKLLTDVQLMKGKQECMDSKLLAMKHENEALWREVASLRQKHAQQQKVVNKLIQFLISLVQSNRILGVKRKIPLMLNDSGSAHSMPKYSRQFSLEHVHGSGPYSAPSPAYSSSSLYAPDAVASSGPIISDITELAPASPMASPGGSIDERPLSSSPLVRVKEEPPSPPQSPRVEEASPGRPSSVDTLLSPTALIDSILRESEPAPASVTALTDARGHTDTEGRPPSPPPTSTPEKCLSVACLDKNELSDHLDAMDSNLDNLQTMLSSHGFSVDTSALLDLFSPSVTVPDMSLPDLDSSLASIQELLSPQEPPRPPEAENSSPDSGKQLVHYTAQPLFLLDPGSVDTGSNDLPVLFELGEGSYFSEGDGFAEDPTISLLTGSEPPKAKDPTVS
Sequence of Hepatocyte nuclear factor 6 (Homo sapiens) (Q9UBC0 whole entry, looked up): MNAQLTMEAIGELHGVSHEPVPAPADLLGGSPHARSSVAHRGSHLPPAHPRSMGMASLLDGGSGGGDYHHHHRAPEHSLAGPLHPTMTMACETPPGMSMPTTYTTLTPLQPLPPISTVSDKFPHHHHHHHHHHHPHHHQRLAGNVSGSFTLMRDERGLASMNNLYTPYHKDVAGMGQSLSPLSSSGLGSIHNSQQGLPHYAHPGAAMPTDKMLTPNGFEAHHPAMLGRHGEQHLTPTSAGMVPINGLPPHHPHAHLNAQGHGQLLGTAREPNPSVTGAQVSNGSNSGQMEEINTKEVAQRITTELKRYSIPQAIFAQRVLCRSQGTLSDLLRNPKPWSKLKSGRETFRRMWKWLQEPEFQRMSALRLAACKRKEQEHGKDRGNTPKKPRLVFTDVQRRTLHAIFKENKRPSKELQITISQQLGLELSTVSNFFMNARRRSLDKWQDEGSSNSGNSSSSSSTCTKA
Sequence of Bile acid receptor (Homo sapiens) (Q96RI1 whole entry, looked up, the tested form may be a part): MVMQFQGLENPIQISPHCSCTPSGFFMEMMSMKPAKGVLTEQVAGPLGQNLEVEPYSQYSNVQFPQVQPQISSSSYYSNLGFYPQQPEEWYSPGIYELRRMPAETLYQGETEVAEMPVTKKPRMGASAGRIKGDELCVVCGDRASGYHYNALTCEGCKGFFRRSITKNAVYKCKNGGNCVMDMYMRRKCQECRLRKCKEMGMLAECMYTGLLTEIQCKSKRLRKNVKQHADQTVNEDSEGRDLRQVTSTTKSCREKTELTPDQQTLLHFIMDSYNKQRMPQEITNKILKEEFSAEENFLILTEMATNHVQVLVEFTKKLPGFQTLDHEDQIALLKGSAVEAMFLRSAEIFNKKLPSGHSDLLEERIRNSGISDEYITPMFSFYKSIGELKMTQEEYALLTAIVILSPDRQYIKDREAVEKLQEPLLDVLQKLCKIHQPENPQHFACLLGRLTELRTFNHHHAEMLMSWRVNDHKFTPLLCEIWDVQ

Turning to `C=C[Si](OC(C)=O)(OC(C)=O)OC(C)=O`, the result in test [1], in test [2], in test [3], in test [4], in [5] and in test [6] was inactive. For the same molecule, the result in [7], in test [8], in test [9], in [10], in test [11] and in [12] was inactive. For the same molecule, the molecule was called inactive in [13], in test [14], in test [15], in test [16], in test [17] and in test [18]. In test [19], the outcome was inactive.

For the molecule `CNC(=S)NN`, the result in test [1], in test [2], in test [3], in test [4], in test [5] and in [6] was inactive. The outcome in test [7], in [8], in test [9], in test [10], in [11] and in test [12] was inactive. The outcome in test [13], in [14], in test [15], in test [16], in test [17] and in [18] was inactive.

As to `Cc1cc(C)c(C)c(C)c1`, the outcome in [1], in [2], in test [3], in test [4], in test [5] and in test [6] was inactive. The result in test [7], in test [8], in [9], in test [10], in test [20] and in [12] was inactive. Further, the result in test [14], in [15], in test [16], in [18] and in [19] was inactive.

`O=C1c2ccccc2C(=O)C1c1nc2ccccc2c(Br)c1O`: the result in test [1], in test [2], in [3], in test [4], in [6] and in test [8] was inactive. The molecule was classed as inactive in [9], in test [10], in [11], in [12], in test [13] and in test [14]. The molecule was classed as inactive in test [16], in test [17] and in test [18]. Also, the AC50 was 6.37 µM (active) in [5], 1.26 µM (active) in test [7] and 4.92 µM (active) in test [15].
